Laboratory results: PubChem BioAssay (NCI)
The panel holds about 79,000 compounds, 15% with a hit somewhere; the sample as a whole holds those more often. Calls of active or inactive are those of the source. Cut-off read from the data, not from the text of the source: active = growth inhibition above about 70%; inactive = the rest.

Tests used:
[1] = NCI Yeast Anticancer Drug Screen. Data for the rad50 strain (AID 155);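 note: 0% = growth of vehicle-only cultures of the same strain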; details: S. cerevisiae rad50 strain growth inhibition; at 50.0 µM; hits give high values
In short: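 Readout: growth inhibition relative to vehicle-treated cultures. Compound exposure was carried out in a genetically defined yeast strain deficient in DNA damage repair.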

[2] = NCI Yeast Anticancer Drug Screen. Data for the mec2-1 strain (AID 157); details: S. cerevisiae mec2-1 strain, at 50.0 µM, hits give high values
In short: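 Strain: mec2-1 (DNA repair/cell cycle alteration). Compound exposure, then growth measured; inhibition expressed relative to vehicle.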

[3] = NCI Yeast Anticancer Drug Screen. Data for the sgs1 mgt1 strain (AID 161);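 note: 0% = growth of cultures given vehicle only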; details: S. cerevisiae sgs1 mgt1 strain, at 50.0 µM, hits give high values
In short: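 Read-out: growth inhibition vs vehicle controls. Cells: mutant yeast strain deficient in DNA damage repair.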

[4] = NCI Yeast Anticancer Drug Screen. Data for the cln2 rad14 strain (AID 165);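 note: 0% = growth equal to vehicle treated cultures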; details: S. cerevisiae cln2 rad14 strain, at 50.0 µM, hits give high values
In short: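 Compounds are applied to the cln2 rad14 yeast strain, and growth is then compared with that of vehicle-treated cultures to give inhibition.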

[5] = NCI Yeast Anticancer Drug Screen. Data for the bub3 strain (AID 167); details: S. cerevisiae bub3 mutant strain, at 50.0 µM, hits give high values
In short: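 Readout: yeast growth inhibition, expressed relative to vehicle-only wells. The test organism is a mutant strain from a panel with lesions in DNA repair or checkpoint genes.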

[6] = NCI Yeast Anticancer Drug Screen. Data for the mlh1 rad18 strain (AID 175); details: S. cerevisiae mlh1 rad18 strain growth inhibition; at 50.0 µM; hits give high values
In short: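 Read-out is yeast growth inhibition, calculated against vehicle-only controls. The compound was applied to a strain engineered with DNA damage repair alterations.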

Measured: growth inhibition

CCOC(=O)CCCCCCCCC(=O)Nc1ccc(-n2[nH]c(=O)cc2C)cc1
inactive: [1] -2.6% | [2] -31% | [3] -27.6% | [4] 6.95% | [5] -4.1% | [6] -3.3%

[N-]=[N+]=Nc1ccccc1-c1ccccc1[N+](=O)[O-]
inactive: [1] 35% | [2] -6.3% | [3] 40.3% | [4] 0.4% | [5] -6.4% | [6] 28.6%

COc1cc2ccc1OCc1cccc(n1)COc1ccc(cc1OC)C=NCCNCCN=C2
inactive: [1] -4.6% | [2] -22.8% | [3] -14.9% | [4] -21.8% | [5] -17.3% | [6] -17.4%

CC(=O)Nc1ccc(/C=N/NS(=O)(=O)c2ccc(C)cc2)cc1
inactive: [1] 0.3% | [2] 34.7% | [3] 16.9% | [4] -1.85% | [5] 30.6% | [6] 17.1%

Cc1cc(N=C2C=CC(=O)C=C2)ccc1O
inactive: [1] 40.5% | [2] 21.6% | [3] 30.4% | [4] 10.2% | [5] 15.9% | [6] 25.6%

C1CSCC2(COC2)CS1
inactive: [1] 13% | [2] 13.6% | [3] -9.65% | [4] 5% | [5] -1.55% | [6] 14.2%

COc1cc(-c2ccccc2)c(OC)cc1CCl
inactive: [1] 4.05% | [2] 2.95% | [3] 17.8% | [4] 6% | [5] 13.7% | [6] 20%

C[N+](C)(Cc1cccc(Cl)c1)c1nnn[n-]1
inactive: [1] -9.75% | [2] -18.9% | [3] -7.05% | [4] -22.6% | [5] -7.4% | [6] -9.5%

CCOC(=O)CC(=O)C(=O)NNC1=NCCN1
inactive: [1] 7.15% | [2] 11.6% | [3] 23.6% | [4] 2.45% | [5] 13.3% | [6] 15.2%

COc1ccccc1NC(=O)CCl
inactive: [1] 17.8% | [2] 24.9% | [3] 24.4% | [4] 18.8% | [5] 28.5% | [6] 36.2%

COc1ccc(NC(=O)C2=C(SC)C(C#N)C(=O)N=C2N)cc1 (configuration not stated)
inactive: [1] -25.1% | [2] -12.5% | [3] 0.2% | [4] 19.7% | [5] -31.4% | [6] 1.3%

CCN(CC)CCOC(=O)c1ccc(N=C/C=C/C(C#N)=C/NOC)cc1
inactive: [1] 0.3% | [2] 27.4% | [3] 9.85% | [4] 21.4% | [5] 9.9% | [6] 30.9%

NC1=NC(c2ccccc2)N=C(Nc2ccccc2)N1 (configuration not stated)
inactive: [1] 37.2% | [2] 1.4% | [3] 16.4% | [4] -15% | [5] 15.2% | [6] 41.6%

Cc1ccc(SC(C)/C=C/NNC2=NC(c3ccccc3)C(c3ccccc3)=NN2)cc1 (configuration not stated)
inactive: [1] 35.2% | [2] 10.2% | [3] 6.05% | [4] 30.4% | [5] 13.7% | [6] 24.1%

Cc1cc(Br)cc(C)c1NC(=O)C(=O)C(C(=O)c1ccncc1)C1OC(=O)c2ccccc21 (configuration not stated)
inactive: [1] -12.6% | [2] -31.1% | [3] -51.9% | [4] 15.8% | [5] 16.2% | [6] -7.35%

C/C(CCn1[nH]c(=O)ccc1=O)=N\N=C(N)N
inactive: [1] -13.2% | [2] -13.1% | [3] -0.65% | [4] -4.85% | [5] -1.4% | [6] 1.7%

CN(C)c1ccc(/C=N/NC(=O)c2ccc(N)cc2)cc1
inactive: [1] 1.35% | [2] 5.15% | [3] -12.7% | [4] -12.4% | [5] -2.4% | [6] 14.3%

Cc1cc2cc(Cl)ccc2nc1C(=O)c1ccccc1
inactive: [1] -5.75% | [2] -24.4% | [3] -3.3% | [4] 17.7% | [5] -6.65% | [6] -18.7%

CCCCCCC/C=N/Nc1ccc([N+](=O)[O-])cc1[N+](=O)[O-]
inactive: [1] -3.3% | [2] -16.1% | [3] -5.55% | [4] -23.9% | [5] 1.4% | [6] 12.9%

COC(=O)C(/C(=N\NC(N)=S)C(=O)Nc1ccccc1[N+](=O)[O-])c1cnc2ccccc2n1 (configuration not stated)
inactive: [1] 5% | [2] -14.7% | [3] -8.55% | [4] 2.1% | [5] -19.1% | [6] -18.7%

CCOc1cc(/C=N/NC(=O)N(c2ccccc2)c2ccccc2)ccc1O
inactive: [1] 4.25% | [2] -8.6% | [3] 25.6% | [4] 12.8% | [5] 24.6% | [6] 7.35%

COC1=C(c2c[nH]c3ccc(CC=C(C)C)cc23)C(=O)C(OC)=C(c2c[nH]c3ccc(CC=C(C)C)cc23)C1=O
inactive: [1] 30.5% | [2] 6.5% | [3] 13.6% | [4] 19.4% | [5] -1.1% | [6] 29.6%

Cc1c(CCOC=O)c(=O)[nH]c2nncn12
inactive: [1] -15.5% | [2] -29.6% | [3] -18.3% | [4] 16.9% | [5] -9.65% | [6] 2.65%

CC(C)SC1SCC2C(=O)N(C)C3(CC3C)C(=O)OCC(NC(=O)c3nc4ccccc4cc3O)C(=O)NC(C)C(=O)N(C)C1C(=O)N(C)C1(CC1C)C(=O)OCC(NC(=O)c1nc3ccccc3cc1O)C(=O)NC(C)C(=O)N2C (configuration not stated)
inactive: [2] 68%
active: [1] 70.4% | [3] 78% | [4] 73.8% | [5] 78.8% | [6] 81.2%

Cc1ccc(S(=O)(=O)N/N=C/c2cc([N+](=O)[O-])ccc2O)cc1
inactive: [1] 5% | [2] 3.4% | [3] 10.1% | [4] 14.8% | [5] 9.5% | [6] 28.9%

O=C(O)C(Cc1ccc(O)cc1)NC(=O)C(CSC(c1ccccc1)(c1ccccc1)c1ccccc1)NC(c1ccccc1)(c1ccccc1)c1ccccc1 (configuration not stated)
inactive: [1] 3.75% | [2] 30.9% | [3] 11.5% | [4] -2.35% | [5] -4.55% | [6] 23%

CCCCCCCCCCCCCCCCCCNC(=O)N(C)Cc1ccccc1
inactive: [1] 17.5% | [2] 1.65% | [3] -0.65% | [4] -4.75% | [5] -1% | [6] -8.05%

O=C1CCC(=O)N1Cl
inactive: [1] 1.05% | [2] -1% | [3] -3.6% | [4] -13.3% | [5] -5.75% | [6] -13.8%

COc1ccccc1NC(=O)C1=C(C)NC(C)=C(C(=O)Nc2ccccc2OC)C1c1cccc2ccccc12
inactive: [1] 28.4% | [2] -2.35% | [3] -18.2% | [4] 29.4% | [5] 6.65% | [6] 0.5%

CCC(C(=O)O)c1ccc(OCc2ccccc2)cc1 (configuration not stated)
inactive: [1] 15.7% | [2] 2% | [3] -10.2% | [4] 18.7% | [5] 8.05% | [6] -2.95%

c1ccc2[nH]c(N=Nc3cccc4c(N=Nc5cc6ccccc6[nH]5)cccc34)cc2c1
inactive: [1] 5.1% | [2] -11.4% | [3] -13.7% | [4] 18.1% | [5] -2.6% | [6] 8.65%

CC(C)(C)C1CCC(=NO)CC1 (configuration not stated)
inactive: [1] 23.1% | [2] 16.1% | [3] 16.5% | [4] 18.3% | [5] 14.3% | [6] 23.8%

Cc1c(C(=O)/C=C/c2ccc(N(C)C)cc2)c(=O)n(-c2ccccc2)n1C
inactive: [1] -7% | [2] -45.1% | [3] -36.1% | [4] -8.85% | [5] -29.7% | [6] -20.1%

NC(N)=NC(N)=Nc1ccc(C(=O)O)cc1
inactive: [1] -7.4% | [2] 5.95% | [3] -26.8% | [4] -29.2% | [5] -68% | [6] -4%

C(#CCN1CCOCC1)CCCN1CCOCC1
inactive: [1] 1.2% | [2] -38.7% | [3] -2.45% | [4] -17.4% | [5] -15.2% | [6] 10.2%

COc1ccc(C(=O)c2cc(S(=O)(=O)O)c(OC)cc2O)c(O)c1
inactive: [1] -32.8% | [2] -35.4% | [3] -31.2% | [4] -1.6% | [5] -13.4% | [6] -21.9%

CC(C)SSC(=O)N1CCCC1C(=O)O (configuration not stated)
inactive: [1] -1.6% | [2] 3.05% | [3] -5.45% | [4] -30.9% | [5] -1% | [6] -1.7%
